Inconclusive results are not listed. Where a call stands in place of a potency, no number is given. Unmarked numbers belong to inactive results. Active and inactive are the calls of the source. Unless noted, calls come from the whole dose curve; as a rule, active = well fitted curve in the direction sought with a large enough effect in the repeat runs; inconclusive = weak or mixed curves; inactive = no such curve, though single readings can be large; an effect the other way counts as inactive or inconclusive.
Tests used:
[1] = biological target: Aryl hydrocarbon receptor (Homo sapiens) (UniProt P35869); test: qHTS assay to identify small molecule that activate the aryl hydrocarbon receptor (AhR) signaling pathway (AID 743085);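 note: HG2L7.5c1 human HepG2 liver cells with stably integrated DRE-driven firefly reporter; series mostly up to about 70 µM; nearly all actives have a fitted effect of over 15% in size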
How it was run: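 AhR agonist activity is inferred from enhanced light output of a DRE-controlled firefly luciferase reporter in HepG2 cells, measured with ONE-Glo following 24 h treatment at 37C.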

[2] = qHTS assay to identify small molecule that activate the aryl hydrocarbon receptor (AhR) signaling pathway - cell viability counter screen (AID 743086); note: nearly all actives have a fitted effect of over 45% in size; note: potency is the fitted concentration of half-maximal effect;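 for viability change, negative = cytotoxic: HepG2 liver cells carrying the AhR DRE luciferase reporter; series mostly up to about 70 µM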
How it was run: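 HepG2-AhR-luc (HG2L7.5c1) cells, 4000/well, treated 24 h at 37 C with compound; viability measured as CellTiter-Fluor fluorescence after 30 min in the same wells as the luciferase read.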

[3] = biological target: Peroxisome proliferator-activated receptor gamma (Homo sapiens) (UniProt P37231); test: qHTS assay to identify small molecule agonists of the peroxisome proliferator-activated receptor gamma (PPARg) signaling pathway (AID 743094; active = well fitted activation curve with a large enough effect in the signal ratio in the repeat runs, not every such curve was filed as active; the % refers to the signal ratio)
How it was run: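 Agonism was assessed in a beta-lactamase reporter system, HEK293H cells with a stably integrated UAS-bla construct under PPARg control; the 17 h treatment at 37C preceded a 1 h room-temperature FRET substrate read.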

[4] = biological target: Peroxisome proliferator-activated receptor gamma (Homo sapiens) (UniProt P37231); test: qHTS assay to identify small molecule antagonists of the peroxisome proliferator-activated receptor gamma (PPARg) signaling pathway (AID 743191; calls by dose curve; note: series mostly up to about 63 µM; nearly all actives have a fitted effect of over 30% in size)
How it was run: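 GeneBLAzer PPARg UAS-bla HEK293H cells, 5 h post-plating, exposed to compounds 17 h at 37C. LiveBLAzer B/G FRET substrate added for 1 h at room temperature; beta-lactamase reporter read by fluorescence intensity.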

[5] = qHTS assay for small molecule agonists of the antioxidant response element (ARE) signaling pathway (AID 743202; active = well fitted activation curve with a large enough effect in the signal ratio in the repeat runs, not every such curve was filed as active; the % refers to the signal ratio)
How it was run: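 HepG2 ARE-bla reporter line, 2,000 cells/well; 5 h preincubation 37 C/5% CO2; compound (DMSO) 16 h 37 C; B/G FRET substrate 2 h RT; fluorescence intensity.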

[6] = qHTS assay for small molecule agonists of the antioxidant response element (ARE) signaling pathway - cell viability counter screen (AID 743203; calls by dose curve; note: nearly all actives have a fitted effect of over 55% in size)
How it was run: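 ATP content via CellTiter-Glo luminescence served as the viability measure. Cells: ARE-bla HepG2, 2,000 per well. Exposure: 16 hrs, 37C/5% CO2.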

[7] = qHTS assay for small molecule activators of the heat shock response signaling pathway - cell viability counter screen (AID 743209); note: nearly all actives have a fitted effect of over 50% in size
How it was run: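 Compounds dissolved in DMSO were added to overnight-plated HSE-bla HeLa cells and left 5 h at 37 C. Cell viability was quantified by luminescence using CellTiter-Glo.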

[8] = qHTS assay for small molecule activators of the heat shock response signaling pathway (AID 743210; active = well fitted activation curve with a large enough effect in the signal ratio in the repeat runs, with a control signal flat, not every such curve was filed as active; the % refers to the signal ratio;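 note: HeLa cells with beta-lactamase reporter driven by heat shock elements; series mostly up to about 63 µM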)
How it was run: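 Beta-lactamase reporter read-out: FRET substrate fluorescence after 2.5 h at RT, following 5 h compound treatment at 37 C of HeLa cells carrying HSE-driven bla reporter; quantitative HTS format.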

[9] = qHTS assay to identify small molecule agonists of the peroxisome proliferator-activated receptor delta (PPARd) signaling pathway - cell viability counter screen (AID 743211); note: nearly all actives have a fitted effect of over 55% in size
How it was run: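 qHTS cell viability: PPARd-bla HEK293H; 17 h cpd, 37C; CellTiter-Glo, luminescence at 30 min RT.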

[10] = biological target: Peroxisome proliferator-activated receptor delta (Homo sapiens) (UniProt Q03181); test: qHTS assay to identify small molecule agonists of the peroxisome proliferator-activated receptor delta (PPARd) signaling pathway (AID 743212; calls by dose curve)
How it was run: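 Read-out: beta-lactamase FRET fluorescence after 2 h room-temperature incubation with LiveBLAzer B/G substrate. Cells were HEK293H carrying a UAS-bla reporter for PPARd, treated at 37 C with DMSO-dissolved compounds.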

[11] = qHTS assay to identify small molecule antagonists of the peroxisome proliferator-activated receptor delta (PPARd) signaling pathway - cell viability counter screen (AID 743213); note: nearly all actives have a fitted effect of over 50% in size
How it was run: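 PPARd-bla HEK293H cells (3000/well) got compound plus 300 nM L165041 agonist for 17 h at 37 C. Viability in the same wells came from CellTiter-Glo luminescence after 30 min at room temperature.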

[12] = biological target: Peroxisome proliferator-activated receptor delta (Homo sapiens) (UniProt Q03181); test: qHTS assay to identify small molecule antagonists of the peroxisome proliferator-activated receptor delta (PPARd) signaling pathway (AID 743215; active = well fitted inhibition curve with a large enough effect in the signal ratio in the repeat runs, not every such curve was filed as active; the % refers to the signal ratio;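 note: cells stimulated with agonist L165041 at 300 nM final during compound exposure; series mostly up to about 62 µM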)
How it was run: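 Here, a reporter line (HEK293H, beta-lactamase under a UAS) measures PPARd signaling. Compounds are tested against agonist L165041 at 300 nM final concentration over 17 h at 37 C, with fluorescence read after substrate.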

[13] = biological target: Bile acid receptor (Homo sapiens) (UniProt Q96RI1); test: qHTS assay to identify small molecule antagonists of the farnesoid-X-receptor (FXR) signaling pathway (AID 743217; active = well fitted inhibition curve with a large enough effect in the signal ratio in the repeat runs, not every such curve was filed as active; the % refers to the signal ratio)
How it was run: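 Test compounds are pin-transferred onto FXR-bla HEK 293T cells, then chenodeoxycholic acid is added at 50 uM final. After 16 h at 37 °C, LiveBLAzer B/G substrate is applied for 2 h at room temperature and fluorescence read.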

[14] = biological target: Bile acid receptor (Homo sapiens) (UniProt Q96RI1); test: qHTS assay to identify small molecule agonists of the farnesoid-X-receptor (FXR) signaling pathway (AID 743220; active = well fitted activation curve with a large enough effect in the signal ratio in the repeat runs, not every such curve was filed as active; the % refers to the signal ratio; note: potency is the fitted concentration of half-maximal effect)
How it was run: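 FXR-UAS-bla HEK 293T cells carrying a UAS-driven beta-lactamase reporter were plated for 5 h at 37C/5% CO2, then exposed to DMSO-dissolved Tox21 10K compounds for 16 h at 37C. A LiveBLAzer B/G FRET substrate was loaded for 2 h at room temperature before fluorescence reading.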

[15] = qHTS assay to identify small molecule antagonists of the farnesoid-X-receptor (FXR) signaling pathway - cell viability counter screen (AID 743221; active = well fitted cell-killing curve with a large enough effect in the repeat runs, not every such curve was filed as active; note: nearly all actives have a fitted effect of over 50% in size)
How it was run: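 After a 5 h settling period, FXR-bla HEK 293T cells receive compound and chenodeoxycholic acid (50 uM final) and incubate 16 h at 37 C; CellTiter-Glo luminescence, read after 30 min at room temperature, reports cell viability.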

[16] = biological target: Vitamin D3 receptor (Homo sapiens) (UniProt P11473); test: qHTS assay to identify small molecule agonists of the vitamin D receptor (VDR) signaling pathway (AID 743222; calls by dose curve)
How it was run: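 Tox21 cell reporter format: VDR-bla line, 16 h compound exposure in 5% CO2 at 37C, then fluorescence intensity after 2 h with LiveBLAzer B/G FRET substrate.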

[17] = qHTS assay to identify small molecule agonists of the vitamin D receptor (VDR) signaling pathway - cell viability counter screen (AID 743224); note: series mostly up to about 63 µM; nearly all actives have a fitted effect of over 50% in size
How it was run: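 CellTiter-Glo viability readout on VDR-bla cells, measured after 16 h of compound treatment at 37C in the same wells.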

[18] = qHTS assay to identify small molecule antagonists of the peroxisome proliferator-activated receptor gamma (PPARg) signaling pathway - cell viability counter screen (AID 743194); note: nearly all actives have a fitted effect of over 55% in size
How it was run: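 Cytotoxicity counter screen in PPARg-bla HEK293H cells, same wells as reporter assay. Compounds plus 50 nM rosiglitazone (final) for 17 h at 37 C, then viability read by CellTiter-Glo luminescence.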

[19] = qHTS assay to identify small molecule agonists of the farnesoid-X-receptor (FXR) signaling pathway - cell viability counter screen (AID 743218); note: nearly all actives have a fitted effect of over 45% in size
How it was run: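 Quantitative HTS counter screen measuring ATP-based viability via CellTiter-Glo luminescence in HEK 293T cells carrying a UAS-driven beta-lactamase reporter, after 16 h compound exposure at 37 C.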

[20] = biological target: Vitamin D3 receptor (Homo sapiens) (UniProt P11473); test: qHTS assay to identify small molecule antagonists of the vitamin D receptor (VDR) signaling pathway (AID 743223; active = well fitted inhibition curve with a large enough effect in the signal ratio in the repeat runs, not every such curve was filed as active; the % refers to the signal ratio)
How it was run: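 Reporter line VDR-bla; stimulus 1alpha,25-(OH)2 vitamin D3, 3 nM final; compound co-addition, 16 h 37C/5% CO2; LiveBLAzer B/G substrate 2 h RT; fluorescence intensity.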

Sequence of Peroxisome proliferator-activated receptor delta (Homo sapiens) (Q03181 whole entry, looked up): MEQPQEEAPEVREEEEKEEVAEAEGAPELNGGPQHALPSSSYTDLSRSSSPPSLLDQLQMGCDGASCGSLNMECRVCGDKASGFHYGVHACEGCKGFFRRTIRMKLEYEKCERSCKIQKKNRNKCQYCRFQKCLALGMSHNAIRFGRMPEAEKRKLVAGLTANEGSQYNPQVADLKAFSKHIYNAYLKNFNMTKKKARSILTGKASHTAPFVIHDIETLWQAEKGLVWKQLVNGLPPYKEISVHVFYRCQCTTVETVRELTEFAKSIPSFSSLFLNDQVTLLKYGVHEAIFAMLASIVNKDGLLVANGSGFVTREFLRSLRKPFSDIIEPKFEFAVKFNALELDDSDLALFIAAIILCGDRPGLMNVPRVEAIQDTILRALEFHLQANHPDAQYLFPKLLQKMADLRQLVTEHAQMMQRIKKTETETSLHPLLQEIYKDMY
Sequence of Aryl hydrocarbon receptor (Homo sapiens) (P35869 whole entry, looked up): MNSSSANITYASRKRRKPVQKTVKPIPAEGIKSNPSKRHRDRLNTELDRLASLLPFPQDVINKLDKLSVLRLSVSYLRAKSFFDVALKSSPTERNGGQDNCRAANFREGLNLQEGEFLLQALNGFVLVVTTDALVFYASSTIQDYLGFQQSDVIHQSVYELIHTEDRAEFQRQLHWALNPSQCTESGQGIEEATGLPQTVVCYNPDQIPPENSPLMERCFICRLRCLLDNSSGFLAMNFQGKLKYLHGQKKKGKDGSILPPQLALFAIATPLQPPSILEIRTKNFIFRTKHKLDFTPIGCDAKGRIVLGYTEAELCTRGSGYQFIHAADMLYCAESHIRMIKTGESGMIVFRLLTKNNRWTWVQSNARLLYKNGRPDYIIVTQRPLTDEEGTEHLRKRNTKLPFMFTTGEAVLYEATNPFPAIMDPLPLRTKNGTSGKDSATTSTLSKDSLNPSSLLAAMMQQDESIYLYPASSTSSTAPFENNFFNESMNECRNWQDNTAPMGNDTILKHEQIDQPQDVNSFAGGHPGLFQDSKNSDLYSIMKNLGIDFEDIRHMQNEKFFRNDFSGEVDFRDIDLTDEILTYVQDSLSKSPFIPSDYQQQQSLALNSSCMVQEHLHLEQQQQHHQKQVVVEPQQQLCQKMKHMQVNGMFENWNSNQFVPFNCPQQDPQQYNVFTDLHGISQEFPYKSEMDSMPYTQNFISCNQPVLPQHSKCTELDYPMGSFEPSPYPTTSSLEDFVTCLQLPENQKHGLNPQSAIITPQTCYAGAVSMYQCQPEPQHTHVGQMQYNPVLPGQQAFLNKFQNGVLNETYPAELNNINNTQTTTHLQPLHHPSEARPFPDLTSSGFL
Sequence of Peroxisome proliferator-activated receptor gamma (Homo sapiens) (P37231 whole entry, looked up): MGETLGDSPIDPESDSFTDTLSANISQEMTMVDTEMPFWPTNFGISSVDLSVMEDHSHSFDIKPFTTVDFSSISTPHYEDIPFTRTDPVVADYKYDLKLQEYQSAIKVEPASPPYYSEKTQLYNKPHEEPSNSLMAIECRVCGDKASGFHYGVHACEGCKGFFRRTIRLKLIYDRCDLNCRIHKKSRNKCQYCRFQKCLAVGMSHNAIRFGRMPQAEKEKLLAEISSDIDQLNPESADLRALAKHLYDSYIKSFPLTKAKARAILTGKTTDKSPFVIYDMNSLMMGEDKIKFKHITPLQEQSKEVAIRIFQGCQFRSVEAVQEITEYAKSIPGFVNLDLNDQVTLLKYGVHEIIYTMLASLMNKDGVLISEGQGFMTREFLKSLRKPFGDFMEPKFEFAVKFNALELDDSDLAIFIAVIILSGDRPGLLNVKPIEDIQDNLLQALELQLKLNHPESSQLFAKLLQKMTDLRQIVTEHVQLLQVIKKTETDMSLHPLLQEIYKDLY
Sequence of Vitamin D3 receptor (Homo sapiens) (P11473 whole entry, looked up): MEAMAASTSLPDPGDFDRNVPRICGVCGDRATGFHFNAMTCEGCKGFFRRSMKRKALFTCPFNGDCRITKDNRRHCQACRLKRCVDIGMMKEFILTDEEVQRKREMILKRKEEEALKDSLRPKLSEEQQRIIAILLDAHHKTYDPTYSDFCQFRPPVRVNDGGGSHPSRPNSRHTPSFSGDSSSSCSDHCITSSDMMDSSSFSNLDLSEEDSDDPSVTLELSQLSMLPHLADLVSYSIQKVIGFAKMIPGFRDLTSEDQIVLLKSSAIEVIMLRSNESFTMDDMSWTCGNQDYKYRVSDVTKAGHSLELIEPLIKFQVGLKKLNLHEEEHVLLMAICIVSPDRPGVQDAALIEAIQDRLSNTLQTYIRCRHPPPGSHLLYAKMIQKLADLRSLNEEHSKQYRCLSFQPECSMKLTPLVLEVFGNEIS
Sequence of Bile acid receptor (Homo sapiens) (Q96RI1 whole entry, looked up): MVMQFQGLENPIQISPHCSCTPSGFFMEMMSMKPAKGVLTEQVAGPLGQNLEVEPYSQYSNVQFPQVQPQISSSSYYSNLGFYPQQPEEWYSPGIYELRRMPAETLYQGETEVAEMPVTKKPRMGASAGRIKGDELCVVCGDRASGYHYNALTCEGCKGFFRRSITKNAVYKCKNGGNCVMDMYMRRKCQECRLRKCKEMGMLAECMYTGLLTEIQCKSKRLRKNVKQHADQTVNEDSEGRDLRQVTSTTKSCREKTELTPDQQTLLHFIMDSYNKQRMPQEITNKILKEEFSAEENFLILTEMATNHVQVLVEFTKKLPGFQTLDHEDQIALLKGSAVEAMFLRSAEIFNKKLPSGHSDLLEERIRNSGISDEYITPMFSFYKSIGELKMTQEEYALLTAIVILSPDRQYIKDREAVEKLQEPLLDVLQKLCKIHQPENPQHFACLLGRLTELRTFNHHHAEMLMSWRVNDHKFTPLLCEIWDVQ

O=C(O)CNCC(=O)O
activation [1]: 1.31% [at 8.47 µM] | viability change, negative = cytotoxic [2]: -0.209% [at 8.47 µM] | activation [3]: 0.605% [at 7.08 µM] | ratio activity, negative = inhibition [4]: 11.9% [at 5.95 µM] | activation [5]: -1.79% [at 8.36 µM] | viability change, negative = cytotoxic [6]: 1.43% [at 8.36 µM] | activity change, negative = cytotoxicity [7]: 4.62% [at 5.95 µM] | activation [8]: -0.342% [at 5.95 µM] | activity change, negative = cytotoxicity [9]: -8.65% [at 5.95 µM] | activation [10]: 11.6% [at 5.95 µM] | viability change, negative = cytotoxic [11]: -5.77% [at 6.26 µM] | ratio activity, negative = inhibition [12]: -0.396% [at 6.26 µM] | activity change, negative = inhibition [13]: -18.1% [at 5.95 µM] | activation [14]: 1.91% [at 5.95 µM] | activity change, negative = cytotoxicity [15]: -4.51% [at 5.95 µM] | activation [16]: 4.1% [at 6.01 µM] | activity change, negative = cytotoxicity [17]: -6.84% [at 5.95 µM]

O=C(O)c1ccccc1Cl
Potency [1]: inactive | Potency [2]: inactive | Potency [3]: inactive | Potency [18]: inactive | Potency [5]: inactive | Potency [6]: inactive | Potency [7]: inactive | Potency [8]: inactive | Potency [9]: inactive | Potency [10]: inactive | Potency [11]: inactive | Potency [12]: inactive | Potency [13]: inactive | Potency [14]: inactive | Potency [15]: inactive | Potency [16]: inactive | Potency [17]: inactive

CCCCOC(=O)CCCCCCCC(=O)OCCCC
Potency [1]: inactive | Potency [2]: inactive | Potency [3]: inactive | Potency [4]: inactive | Potency [6]: inactive | Potency [7]: inactive | Potency [8]: inactive | Potency [9]: inactive | Potency [10]: inactive | Potency [13]: inactive | Potency [19]: inactive | Potency [14]: inactive | Potency [15]: inactive | Potency [16]: inactive | Potency [17]: inactive

CCCCCCCCCCO[C@@H]1O[C@H](CO)[C@@H](O)[C@H](O)[C@H]1O
Potency [1]: inactive | Potency [2]: inactive | Potency [3]: inactive | Potency [4]: inactive | Potency [6]: inactive | Potency [7]: inactive | Potency [8]: inactive | Potency [9]: inactive | Potency [10]: inactive | Potency [12]: inactive | Potency [15]: inactive

CC(COCCO)OCCO (stereo not drawn)
Potency [1]: inactive | Potency [2]: inactive | Potency [3]: inactive | Potency [4]: inactive | Potency [18]: inactive | Potency [6]: inactive | Potency [7]: inactive | Potency [8]: inactive | Potency [9]: inactive | Potency [13]: inactive | Potency [14]: inactive | Potency [15]: inactive | Potency [16]: inactive | outcome [20]: inactive | Potency [17]: inactive

CC(=O)c1ccc2c(c1)N(CCCN(C)C)c1ccccc1S2
Potency [1]: inactive | Potency [2]: inactive | Potency [3]: inactive | Potency [4]: inactive | Potency [6]: inactive | Potency [7]: inactive | Potency [10]: inactive | Potency [12]: inactive | Potency [17]: inactive

C[C@H](CCC(=O)O)[C@H]1CC[C@H]2[C@@H]3CC[C@@H]4C[C@H](O)CC[C@]4(C)[C@H]3C[C@H](O)[C@]12C
Potency [1]: inactive | Potency [2]: inactive | Potency [3]: inactive | Potency [4]: inactive | Potency [6]: inactive | Potency [8]: inactive | Potency [14]: 49.1 µM (active)

COCC(C)OC(C)=O (stereo not drawn)
Potency [1]: inactive | Potency [2]: inactive | Potency [3]: inactive | Potency [4]: inactive | Potency [18]: inactive | Potency [6]: inactive | Potency [7]: inactive | Potency [8]: inactive | Potency [9]: inactive | Potency [10]: inactive | Potency [11]: inactive | Potency [12]: inactive | Potency [13]: inactive | Potency [19]: inactive | Potency [14]: inactive | Potency [15]: inactive | Potency [16]: inactive | Potency [17]: inactive

CCCOC(C(=O)OC1CCN(C)CC1)(c1ccccc1)c1ccccc1
Potency [1]: inactive | Potency [2]: 29.8 µM (active) | Potency [3]: inactive | Potency [4]: inactive | Potency [18]: inactive | Potency [6]: inactive | Potency [7]: inactive | Potency [8]: inactive | Potency [9]: inactive | Potency [10]: inactive | Potency [12]: inactive | Potency [13]: inactive | Potency [16]: inactive | Potency [17]: inactive
